The campaign covered roughly 5,500 compounds. About 2,000 (36%) were called active. About 18% were inconclusive and are not listed. No stated cut-off is given here; in the data, active means normalized growth mostly below about 0.91 (no sharp cut-off); inconclusive means no clear call, values can overlap the other calls; inactive means mostly above about 0.92. The list shows a part of the results.
Assay: chemical genetic growth profiling, strain panel (AID 1159580);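 further: tested at 20 µM; growth read once vehicle control cultures reached saturation at 30 °C; 1 = growth at the plate median or of vehicle wells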
Conditions: S. cerevisiae deletion strains, growth OD

Measured: normalized growth

COc1cc(OC)c2c(=O)c(-c3ccccc3)coc2c1
inactive: locus YAL021C, strain ccr4, stronger effect = lower value 0.991 | locus YAL030W, strain snc1, stronger effect = lower value 0.991 | locus YBL061C, strain skt5, stronger effect = lower value 0.958 | locus YBR009C, strain hhf1, stronger effect = lower value 0.928 | locus YBR023C, strain chs3, stronger effect = lower value 0.915 | locus YBR171W, strain sec66, stronger effect = lower value 1.01 | locus YBR231C, strain swc5, stronger effect = lower value 0.951 | locus YBR279W, strain paf1, stronger effect = lower value 0.953 | locus YCL011C, strain gbp2, stronger effect = lower value 0.936 | locus YCL016C, strain dcc1, stronger effect = lower value 0.965 | locus YCL069W, strain vba3, stronger effect = lower value 0.982 | locus YCR088W, strain abp1, stronger effect = lower value 0.993 | locus YDL005C, strain med2, stronger effect = lower value 1.04 | locus YDL040C, strain nat1, stronger effect = lower value 0.99 | locus YDR001C, strain nth1, stronger effect = lower value 0.994 | locus YDR069C, strain doa4, stronger effect = lower value 1.02 | locus YDR137W, strain rgp1, stronger effect = lower value 0.911 | locus YDR159W, strain sac3, stronger effect = lower value 0.963 | locus YDR297W, strain sur2, stronger effect = lower value 0.995 | locus YDR334W, strain swr1, stronger effect = lower value 1 | locus YDR335W, strain msn5, stronger effect = lower value 0.98 | locus YEL003W, strain gim4, stronger effect = lower value 0.967 | locus YEL037C, strain rad23, stronger effect = lower value 0.998 | locus YEL061C, strain CIN8 (second series), stronger effect = lower value 1 | locus YER015W, strain faa2, stronger effect = lower value 0.956 | locus YER016W, strain bim1, stronger effect = lower value 1 | locus YER111C, strain swi4, stronger effect = lower value 1.02 | locus YFR010W, strain ubp6, stronger effect = lower value 1.01 | locus YGL167C, strain pmr1, stronger effect = lower value 0.985 | locus YGL173C, strain kem1, stronger effect = lower value 0.985 | locus YGL227W, strain vid30, stronger effect = lower value 1 | locus YGL253W, strain hxk2, stronger effect = lower value 0.935 | locus YHR013C, strain ard1, stronger effect = lower value 0.974 | locus YHR027C, strain rpn1, stronger effect = lower value 1 | locus YJL092W, strain hpr5, stronger effect = lower value 0.994 | locus YJL095W, strain BCK1 (second series), stronger effect = lower value 0.979 | locus YJL115W, strain asf1, stronger effect = lower value 1 | locus YJL129C, strain trk1, stronger effect = lower value 0.964 | locus YJL154C, strain vps35, stronger effect = lower value 1 | locus YJL164C, strain tpk1, stronger effect = lower value 0.935 | locus YJL166W, strain qcr8, stronger effect = lower value 0.934 | locus YJL187C, strain SWE1, stronger effect = lower value 0.997 | locus YKL160W, strain elf1, stronger effect = lower value 0.93 | locus YKR026C, strain gcn3, stronger effect = lower value 0.99 | locus YKR091W, strain srl3, stronger effect = lower value 0.996 | locus YLL001W, strain dnm1, stronger effect = lower value 0.941 | locus YLL026W, stronger effect = lower value 0.99 | locus YLL041C, strain sdh2, stronger effect = lower value 0.991 | locus YLR027C, strain aat2, stronger effect = lower value 0.947 | locus YLR221C, strain rsa3, stronger effect = lower value 0.947 | locus YLR258W, strain gsy2, stronger effect = lower value 0.925 | locus YLR262C, strain YPT6 (second series), stronger effect = lower value 0.91 | locus YLR342W, strain FKS1, stronger effect = lower value 0.911 | locus YLR357W, strain rsc2, stronger effect = lower value 1.03 | locus YLR370C, strain arc18, stronger effect = lower value 0.939 | locus YLR384C, strain iki3, stronger effect = lower value 1 | locus YML120C, strain ndi1, stronger effect = lower value 0.946 | locus YMR058W, strain fet3, stronger effect = lower value 0.978 | locus YMR125W, strain sto1, stronger effect = lower value 0.971 | locus YMR129W, stronger effect = lower value 0.999 | locus YMR205C, strain PFK2, stronger effect = lower value 0.954 | locus YMR231W, strain pep5, stronger effect = lower value 0.994 | locus YNL209W, strain ssb2, stronger effect = lower value 0.984 | locus YNL248C, strain rpa49, stronger effect = lower value 0.995 | locus YNL322C, strain KRE1 (second series), stronger effect = lower value 0.972 | locus YNR049C, strain mso1, stronger effect = lower value 1.01 | locus YOR001W, strain rrp6, stronger effect = lower value 0.96 | locus YOR070C, strain gyp1, stronger effect = lower value 0.976 | locus YOR080W, strain dia2, stronger effect = lower value 1.01 | locus YOR083W, strain WHI5, stronger effect = lower value 0.902 | locus YOR106W, strain vam3, stronger effect = lower value 0.89 | locus YOR265W, strain rbl2, stronger effect = lower value 1 | locus YOR290C, strain snf2, stronger effect = lower value 0.893 | locus YPL051W, strain arl3, stronger effect = lower value 0.936 | locus YPL078C, strain atp4, stronger effect = lower value 0.933 | locus YPL106C, strain sse1, stronger effect = lower value 1.01 | locus YPL240C, strain hsp82, stronger effect = lower value 0.986
active: locus YAL026C, strain drs2, stronger effect = lower value 0.895 | locus YDR195W, strain ref2 1.22 [resistant] | locus YDR392W, strain spt3, stronger effect = lower value 0.637 | locus YER155C, strain BEM2 (second series), stronger effect = lower value 0.596 | locus YGL240W, strain doc1, stronger effect = lower value 0.835 | locus YHR142W, strain chs7, stronger effect = lower value 0.824 | locus YLR320W, strain mms22, stronger effect = lower value 0.87 | locus YNL071W, strain lat1, stronger effect = lower value 0.807 | locus YOR270C, strain vph1, stronger effect = lower value 0.767

Reference: PubChem BioAssay AID1159580 (chemical genetic matrix, 2015)
